Measured values: PubChem BioAssay (EPA / NIEHS)
Inconclusive results are not listed. Active and inactive are the calls of the source. Rule for the calls, unless noted: active = hit-call score of the fitted dose curve at least 0.9, where 1 is the maximum; inactive = score below 0.9.

Legend:
[1] = BSK_SAg_PBMCCytotoxicity: PBMC Cytotoxicity Assessment in the BioMAP Diversity Plus: SAg Assay (AID 2283093); settings: primary human HUVEC with PBMC;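 note: PBMC viability measured as Alamar Blue reduction fluorescence at 546/580 nm; fitted both ways against DMSO so a hit may be loss or gain of signal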;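 for AC50: PBMC superantigen activated with SEB plus TSST-1 one hour after compound addition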
Outline: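 Alamar Blue reduction (6 h, ex/em 546/580 nm) read after 90 h culture of PBMC pre-dosed 1 h then stimulated with SEB plus TSST-1, 20 ng/mL each. Gain or loss of signal fitted relative to DMSO.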

[2] = read-out: Interleukin-8 (IL8), CXCL8 (gene 3576); experiment: BSK_SAg_IL8: BioMAP Diversity Plus: SAg Assay for Interleukin-8 (IL8) Biomarker Activity (AID 2283094); settings: primary human HUVEC with PBMC; actives raise or lower the signal
Outline: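 ELISA readout of IL-8 from a superantigen-activated endothelial/PBMC primary human co-culture, taken 24 h post-dosing and fitted in both directions against DMSO; parallel SRB total-protein staining flags overt cytotoxicity.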

[3] = BSK_SAg_Proliferation: Cell Proliferation Assessment in the BioMAP Diversity Plus: SAg Assay (AID 2283095); settings: primary human HUVEC with PBMC;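 note: relative cell number as total protein by SRB absorbance in sub-confluent culture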
Outline: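 Relative cell number in the endothelial cell/PBMC co-culture was quantified at 96 h by SRB staining (0.1% SRB, 10% TCA fixation, read at 560 nm). Curves were fitted in both directions relative to DMSO baseline.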

[4] = BSK_SAg_SRB: Viability Assessment in the BioMAP Diversity Plus: SAg Assay (AID 2283096); settings: primary human HUVEC with PBMC;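 note: cells read one day after compound addition; hits may be either gain or loss of signal compared with DMSO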
Outline: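 SRB absorbance at 560 nm served as the viability read-out. Cells (HUVEC plus peripheral blood mononuclear cells) were TCA-fixed and stained 24 h post-dosing; activity fitted in both directions against DMSO controls.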

[5] = target: human CYP2A6, CYP2A6 (gene 1548) (UniProt P11509); experiment: NVS_ADME_hCYP2A6: NovaScreen (NVS) CYP450-related Enzyme Activity (ADME) Assay for human CYP2A6 (AID 2283099; active = hit-call score of the fitted dose curve at least 0.9, where 1 is the maximum)
Outline: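 Loss of fluorescence signal relative to acetonitrile vehicle reported CYP2A6 inhibition in a cell-free system using insect-cell-derived enzyme. Readings were taken at 0.5 h; top concentration in follow-up dose series was 20 uM.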

[6] = target: human CYP1A1, CYP1A1 (gene 1543) (UniProt P04798); experiment: NVS_ADME_hCYP1A1: NovaScreen (NVS) CYP450-related Enzyme Activity (ADME) Assay for human CYP1A1 (AID 2283100; active = hit-call score of the fitted dose curve at least 0.9, where 1 is the maximum)
Outline: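 Inhibition of recombinant CYP1A1 turnover was assessed fluorometrically in a biochemical format 1 h after compound exposure. Testing began at 10 uM in duplicate and progressed to concentration series reaching 20 uM, with on-plate positive and negative controls.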

[7] = target: human CYP2B6, CYP2B6 (gene 1555) (UniProt P20813); experiment: NVS_ADME_hCYP2B6: NovaScreen (NVS) CYP450-related Enzyme Activity (ADME) Assay for human CYP2B6 (AID 2283101; active = hit-call score of the fitted dose curve at least 0.9, where 1 is the maximum)
Outline: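 Compounds were first screened in duplicate at 10 uM against recombinant enzyme, with the fluorescent product measured after 1 hour. Active compounds were retested over a concentration series. Loss of fluorescence versus acetonitrile control was scored as reduced enzyme activity.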

[8] = target: human CYP2D6, CYP2D6 (gene 1565) (UniProt P10635); experiment: NVS_ADME_hCYP2D6: NovaScreen (NVS) CYP450-related Enzyme Activity (ADME) Assay for human CYP2D6 (AID 2283107; active = hit-call score of the fitted dose curve at least 0.9, where 1 is the maximum)
Outline: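 Biochemical fluorescence assay, insect-cell-derived enzyme. Read at 1 h; inhibition taken from loss of signal against acetonitrile. Screened at 10 uM in duplicate, with concentration series for actives.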

[9] = target: human CYP1A2, CYP1A2 (gene 1544) (UniProt P05177); experiment: NVS_ADME_hCYP1A2: NovaScreen (NVS) CYP450-related Enzyme Activity (ADME) Assay for human CYP1A2 (AID 2283102; active = hit-call score of the fitted dose curve at least 0.9, where 1 is the maximum;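 note: fluorescence from turnover of a fluorogenic substrate by recombinant insect-cell CYP1A2; potency for inhibition since loss of fluorescence marks reduced CYP1A2 activity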)
Outline: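 Inhibition scored as decrease in fluorescent product versus acetonitrile negative control. Enzyme: insect-cell recombinant human CYP1A2, substrate-specific, cell-free. Reading at 0.5 h; 10 uM duplicate initial screen with positive and negative controls on every plate.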

Measured: AC50

human CYP2B6, CYP2B6 (gene 1555), sequence (P20813 whole entry, looked up): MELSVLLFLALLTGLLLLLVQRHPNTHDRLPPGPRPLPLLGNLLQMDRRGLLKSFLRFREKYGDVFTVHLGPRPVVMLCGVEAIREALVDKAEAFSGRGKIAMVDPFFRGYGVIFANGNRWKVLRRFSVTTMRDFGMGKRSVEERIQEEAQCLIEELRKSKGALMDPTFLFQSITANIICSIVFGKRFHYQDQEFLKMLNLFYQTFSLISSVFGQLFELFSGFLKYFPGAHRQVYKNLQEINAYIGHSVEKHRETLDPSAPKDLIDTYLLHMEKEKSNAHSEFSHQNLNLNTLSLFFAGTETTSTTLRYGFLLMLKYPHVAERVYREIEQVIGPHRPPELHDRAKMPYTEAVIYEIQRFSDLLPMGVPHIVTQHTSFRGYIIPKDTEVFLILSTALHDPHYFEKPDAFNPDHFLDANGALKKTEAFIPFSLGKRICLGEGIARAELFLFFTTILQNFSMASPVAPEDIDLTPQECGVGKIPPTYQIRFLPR
human CYP1A2, CYP1A2 (gene 1544), sequence (P05177 whole entry, looked up): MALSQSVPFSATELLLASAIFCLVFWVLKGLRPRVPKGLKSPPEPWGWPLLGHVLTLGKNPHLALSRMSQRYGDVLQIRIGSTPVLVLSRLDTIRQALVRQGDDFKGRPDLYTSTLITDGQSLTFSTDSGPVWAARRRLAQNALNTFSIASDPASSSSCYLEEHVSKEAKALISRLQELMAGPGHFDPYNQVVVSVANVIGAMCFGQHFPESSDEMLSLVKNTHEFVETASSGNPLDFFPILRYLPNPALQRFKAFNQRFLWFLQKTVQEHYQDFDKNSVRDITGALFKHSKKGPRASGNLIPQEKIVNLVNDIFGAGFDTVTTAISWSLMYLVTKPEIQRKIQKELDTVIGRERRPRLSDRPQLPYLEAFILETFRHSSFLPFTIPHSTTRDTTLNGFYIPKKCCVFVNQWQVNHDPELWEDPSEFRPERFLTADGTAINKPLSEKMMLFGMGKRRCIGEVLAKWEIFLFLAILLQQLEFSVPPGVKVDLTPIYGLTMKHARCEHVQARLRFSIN
human CYP2D6, CYP2D6 (gene 1565), sequence (P10635 whole entry, looked up): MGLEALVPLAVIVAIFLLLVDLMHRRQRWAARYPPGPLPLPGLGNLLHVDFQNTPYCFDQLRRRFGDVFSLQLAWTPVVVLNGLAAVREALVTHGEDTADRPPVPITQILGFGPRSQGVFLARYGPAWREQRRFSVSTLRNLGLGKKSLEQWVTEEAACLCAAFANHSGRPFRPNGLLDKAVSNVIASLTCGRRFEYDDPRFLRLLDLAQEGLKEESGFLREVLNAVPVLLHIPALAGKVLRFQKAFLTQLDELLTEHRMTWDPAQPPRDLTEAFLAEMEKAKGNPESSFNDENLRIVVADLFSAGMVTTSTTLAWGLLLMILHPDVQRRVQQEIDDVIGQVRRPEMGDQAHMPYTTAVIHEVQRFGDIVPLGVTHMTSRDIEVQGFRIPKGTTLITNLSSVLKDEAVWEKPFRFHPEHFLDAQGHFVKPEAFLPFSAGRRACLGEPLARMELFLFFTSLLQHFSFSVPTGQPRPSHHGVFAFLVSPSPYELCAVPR
human CYP1A1, CYP1A1 (gene 1543), sequence (P04798 whole entry, looked up): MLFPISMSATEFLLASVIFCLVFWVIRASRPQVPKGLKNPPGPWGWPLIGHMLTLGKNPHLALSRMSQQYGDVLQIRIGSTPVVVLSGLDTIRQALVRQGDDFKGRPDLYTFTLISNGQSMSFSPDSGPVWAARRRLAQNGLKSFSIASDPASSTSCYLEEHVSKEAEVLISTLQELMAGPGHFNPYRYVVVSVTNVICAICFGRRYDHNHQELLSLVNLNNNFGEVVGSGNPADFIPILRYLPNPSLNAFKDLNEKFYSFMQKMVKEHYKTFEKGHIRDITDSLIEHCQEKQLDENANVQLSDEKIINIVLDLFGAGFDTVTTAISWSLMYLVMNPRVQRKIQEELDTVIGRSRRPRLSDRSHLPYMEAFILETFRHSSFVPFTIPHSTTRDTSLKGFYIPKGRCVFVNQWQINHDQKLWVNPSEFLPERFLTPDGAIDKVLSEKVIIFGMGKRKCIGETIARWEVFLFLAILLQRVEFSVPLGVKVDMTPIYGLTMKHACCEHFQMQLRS
human CYP2A6, CYP2A6 (gene 1548), sequence (P11509 whole entry, looked up): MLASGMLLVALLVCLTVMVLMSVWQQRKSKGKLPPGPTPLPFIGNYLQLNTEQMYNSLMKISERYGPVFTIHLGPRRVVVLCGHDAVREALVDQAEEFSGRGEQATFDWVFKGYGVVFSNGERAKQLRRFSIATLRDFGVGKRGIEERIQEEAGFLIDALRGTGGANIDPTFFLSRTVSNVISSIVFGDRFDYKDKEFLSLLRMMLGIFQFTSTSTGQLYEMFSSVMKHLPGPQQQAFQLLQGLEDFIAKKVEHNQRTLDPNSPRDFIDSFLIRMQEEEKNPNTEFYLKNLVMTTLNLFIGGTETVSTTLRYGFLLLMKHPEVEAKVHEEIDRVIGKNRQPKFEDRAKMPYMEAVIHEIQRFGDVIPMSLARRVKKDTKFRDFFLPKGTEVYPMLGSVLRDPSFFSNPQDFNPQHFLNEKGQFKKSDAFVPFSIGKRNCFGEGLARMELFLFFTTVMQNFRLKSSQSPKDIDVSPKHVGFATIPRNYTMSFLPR

Nc1cccc(N)c1
inactive: [1] | [2] | [3] | [4]

CC/C(=C\C(=N/O)C(N)=O)C(C)[N+](=O)[O-] (stereo unspecified)
inactive: [1] | [2] | [4]
active: [3] 20 µM

CC1(C)C(=O)N(Br)C(=O)N1Br
inactive: [1] | [2] | [3] | [4]

COc1ccc(/C=C/S(=O)(=O)NC(=O)c2ccc(C)cc2Cl)cc1
inactive: [1] | [2] | [4]
active: [3] 6.54 µM

O=C(O)c1cccc(Oc2ccccc2)c1
inactive: [1] | [2] | [3] | [4]

O=c1n(CC2CO2)c(=O)n(CC2CO2)c(=O)n1CC1CO1 (stereo unspecified)
inactive: [1]
active: [2] 20 µM | [3] 10.6 µM | [4] 17.5 µM

COc1ccc(-n2nc(C(F)F)cc2-c2ccc(S(C)=O)cc2)cc1 (stereo unspecified)
active: [2] 2.09 µM
inactive: [1] | [3] | [4]

O=C1CCC(N2C(=O)c3ccccc3C2=O)C(=O)N1 (stereo unspecified)
inactive: [1] | [2] | [3] | [4]

C1N2CN3CN1CN(C2)C3
inactive: [1] | [2] | [3] | [4]

CCCCCCCCO
inactive: [1] | [2] | [3] | [4]

COC(=O)c1ccccc1O
inactive: [1] | [2] | [3] | [4]

COCCOc1cc2cc(C(=O)NC3CCN(C(C)C)CC3)n(CC(=O)Nc3ccc(Cl)cn3)c2cn1
inactive: [1] | [2] | [3] | [4]

C=CC(=C)CCC=C(C)C
inactive: [1] | [2] | [3] | [4]

CC(C)=CCC/C(C)=C\CO
inactive: [1] | [2] | [3] | [4]

CCCCCCCCCCCCc1ccccc1
inactive: [1] | [2] | [3] | [4]

CC(=O)c1ccc2c(c1)[C@H](NC(=O)c1ccc(F)cc1)[C@@H](O)C(C)(C)O2
active: [3] 4.31 µM
inactive: [1] | [2] | [4]

COc1ccc2sc(C(=O)Nc3nnn[nH]3)c(OC(C)C)c2c1
active: [1] 10 µM | [2] 16.6 µM | [3] 11.9 µM | [4] 14.2 µM

CCNc1ccccc1
inactive: [1] | [2] | [3] | [4]

COCCOCCOCCOC
inactive: [1] | [2] | [3] | [4]

Cc1ccc(S(=O)(=O)O)cc1C
inactive: [1] | [2] | [3] | [4]

O=C(O)CCN(C1(C(=O)NO)CCCC1)S(=O)(=O)c1ccc(Oc2ccc(F)cc2)cc1
inactive: [1] | [2] | [3] | [4]

CCOc1cccc(-n2cc(C(=O)N3CCN(c4cc(C(=O)O)c5ccccc5c4)CC3)nc2-c2ccc(C)cc2)c1
active: [1] 26.9 µM | [2] 11.4 µM | [3] 24.6 µM | [4] 14.1 µM

CCOCCOCCOCCO
inactive: [1] | [2] | [3] | [4]

Cn1c(=O)cc(Oc2ccc(F)cc2F)c2cnc(NCC(C)(C)O)nc21
inactive: [1] | [3] | [4]
active: [2] 1.09 µM

On1ccccc1=S
active: [1] 18.2 µM | [3] 6.94 µM
inactive: [2] | [4]

O=C(O)c1cccc(N(Cc2cccnc2)c2ccc(OC(F)F)c(OC(F)F)c2)c1
active: [2] 2.31 µM | [3] 7.83 µM
inactive: [1] | [4]

CC[C@H](C)C(=O)O[C@H]1C[C@@H](C)C=C2C=C[C@H](C)[C@H](CC[C@@H]3C[C@@H](O)CC(=O)O3)[C@H]21
active: [1] 21.7 µM | [2] 0.147 µM | [3] 4.5 µM | [4] 3.95 µM

CCOC(=O)CC(CC(=O)OCC)(OC(C)=O)C(=O)OCC
inactive: [1] | [2] | [3] | [4]

Nc1nc2ncc(CNc3ccc(C(=O)N[C@@H](CCC(=O)O)C(=O)O)cc3)nc2c(=O)[nH]1
inactive: [1] | [2] | [3] | [4] | [5]

CC(=O)OCCC(C)C
not listed: [5] | [9]
inactive: all other assays above

CC(C)=CCC/C(C)=C/CO
inactive: [1] | [2] | [3] | [4]

COC(=O)c1c(Cl)c(Cl)c(C(=O)OC)c(Cl)c1Cl
inactive: [1] | [2] | [3] | [4]
active: [9] 8.47 µM

CCCCC(CC)COC(=O)c1ccc(C(=O)OCC(CC)CCCC)cc1 (stereo unspecified)
inactive: [1] | [3] | [4]
